nsP2pro primary: blocks chikungunya virus nsP2 protease peptide cleavage; FRET peptide cleavage, nsP2pro, fluorescence 1 h; Potency, µM (top dose mostly 24.9 µM), actives largely listed as inhibitors; 31,000 tested, 1.1% active; AID 1964107; also: nearly all actives have a fitted effect of over 60% in size
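Enzyme 150 nM, substrate 2.5 uM (both final); Tris-HCl 10 mM pH 8.0 + 0.01% Tween 20; cpd up to 25 uM, 7 pts; 15 min preinc., 1 h RT; fluorescence ex 525/em 598.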
nsP2 cell sec: inhibits CHIKV nsP2 protease in cells; 450 tested, 10% active; cell-based CHIKV nsP2 protease reporter assay; AID 1964100; shares compounds with nsP2pro primary; Potency, µM (titrated, usually from 51.1 µM), hits mostly inhibitors; also: nearly all actives have a fitted effect of over 70% in size
Target sequence (Q8JUX6 220-798 limits assumed): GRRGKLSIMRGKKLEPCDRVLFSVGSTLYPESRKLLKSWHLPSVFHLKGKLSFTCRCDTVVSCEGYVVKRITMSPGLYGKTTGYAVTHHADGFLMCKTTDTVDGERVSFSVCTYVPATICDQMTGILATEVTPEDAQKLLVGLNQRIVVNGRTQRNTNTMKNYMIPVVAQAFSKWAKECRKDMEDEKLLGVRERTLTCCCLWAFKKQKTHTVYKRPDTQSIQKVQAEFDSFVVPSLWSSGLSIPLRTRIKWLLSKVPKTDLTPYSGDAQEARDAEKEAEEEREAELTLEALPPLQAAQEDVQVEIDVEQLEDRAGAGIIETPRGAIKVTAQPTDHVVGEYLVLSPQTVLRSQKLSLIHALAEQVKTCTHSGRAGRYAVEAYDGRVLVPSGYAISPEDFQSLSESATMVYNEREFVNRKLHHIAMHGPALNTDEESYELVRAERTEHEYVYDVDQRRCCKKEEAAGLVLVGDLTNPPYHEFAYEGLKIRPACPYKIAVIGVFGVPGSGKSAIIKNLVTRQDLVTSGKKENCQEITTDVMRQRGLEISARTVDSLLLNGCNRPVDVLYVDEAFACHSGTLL
NSP2 full ctr: inhibits full-length CHIKV NSP2 enzyme. Potency, µM (highest dose often 50.7 µM), usual class: inhibitors. 410 tested, 39% active. shares compounds with nsP2pro primary. Full-length CHIKV NSP2 protease enzymatic counterscreen; also: nearly all actives have a fitted effect of over 65% in size
Furin counterscr: human furin inhibition, counterscreen for nsP2pro inhibitors. shares compounds with nsP2pro primary. Recombinant human furin enzymatic counterscreen, fluorogenic substrate. Potency, µM (highest dose often 50.6 µM), usual class: inhibitors. 410 tested, 6% active
NS23 peptide cs: selectivity test for CHIKV nsP2 protease inhibitors: endogenous NS2/3 peptide | shares compounds with nsP2pro primary | 410 tested, 34% active | Purified CHIKV nsP2 protease, endogenous NS2/3 peptide cleavage | Potency, µM (series often up to 51 µM), usual class: inhibitors; also: nearly all actives have a fitted effect of over 55% in size
Papain cs: papain protease inhibition, counterscreen for nsP2pro inhibitors; shares compounds with nsP2pro primary; purified papain protease activity, enzymatic inhibition; Potency, µM (doses to about 51 µM), most hits filed as inhibitors; 410 tested, 5% active
nsP2pro confirm: CHIKV nsP2 protease inhibition, confirmatory qHTS | shares compounds with nsP2pro primary | 410 tested, 43% active | AID 1964105 | CHIKV nsP2 protease enzymatic activity, qHTS | Potency, µM (doses to about 25.5 µM), usual class: inhibitors; also: nearly all actives have a fitted effect of over 75% in size
HCV NS3 4A cs: selectivity counter-screen for CHIKV nsP2 protease inhibitors: HCV NS3/4A; shares compounds with nsP2pro primary; HCV NS3/4A protease biochemical counterscreen; Potency, µM (series often up to 50.9 µM), actives largely listed as inhibitors; 410 tested, 20% active; AID 1964106; also: nearly all actives have a fitted effect of over 55% in size
Each line names hits and unclear results; the compound was inactive in the other large screens (follow-up assays come after a bar, where shown). The full list was thinned out, with hits kept by preference. Calls follow the shape of the full dose curve.

COc1ccccc1N1CCN(C(c2ccccc2)c2nnc(-c3ccccc3Cl)o2)CC1 (stereo unspecified)	none
Cc1c(C(=O)OC[C@H]2CCCO2)[nH]c2c1C(=O)CC(c1ccco1)C2 (stereo partly specified)	none
Cc1cc(C)nc(NC(=S)N2CCN(c3nc4ccccc4s3)CC2)c1	none
N#Cc1ccc(-c2ccc(CNc3ccc(N4CCC(C#N)CC4)cc3)o2)cc1	nsP2pro primary 10µM | nsP2 cell sec inconclusive | NSP2 full ctr inconclusive | Furin counterscr inactive | NS23 peptide cs inconclusive | Papain cs inactive | nsP2pro confirm inconclusive | HCV NS3 4A cs 2.6µM
COc1ccc(CNS(=O)(=O)c2cc(-c3[nH]ncc3C(=O)N3CCCC3)oc2C)cc1	nsP2pro primary 7.1µM | nsP2 cell sec inactive | NSP2 full ctr inconclusive | Furin counterscr inactive | NS23 peptide cs inactive | Papain cs inactive | nsP2pro confirm inactive | HCV NS3 4A cs inconclusive
COc1ccc(S(=O)(=O)N2C[C@@H]3C[C@H](C2)c2c(NC(=O)c4ccccc4)ccc(=O)n2C3)cc1	none
Cc1cccc(-c2noc([C@@H]3Cc4nc[nH]c4CN3C(=O)c3ccc(-c4ccccc4)cc3)n2)c1	none
Cc1cccc(-c2csc3ncnc(Sc4nnnn4C)c23)c1	none
CC(C)c1noc(-c2cn(C3CCN(C(=O)Cc4ccc(F)cc4)C3)nn2)n1 (stereo unspecified)	none
CC(=O)OC1CC2C(C)(C)C(=O)C=CC2(C)C2CC(=O)C3=C(CCC3C3=CC(O)OC3=O)C12C (stereo unspecified)	none
CC[C@H](C)C(=O)O[C@H]1C[C@@H](C)C=C2C=C[C@H](C)[C@H](CC[C@@H]3C[C@@H](O)CC(=O)O3)[C@H]21	none
CCc1nc2c(c(-c3ccc(O)cc3)n1)CCN(Cc1ccc(F)cc1)CC2	none
O=C1Nc2c(Cl)cccc2/C1=C\c1cc(Cl)c(O)c(Cl)c1	none
O=C1CCCC2=C1C(c1[nH]ncc1Cl)N=C(Nc1ccn[nH]1)N2 (stereo unspecified)	none
CCCCc1ccc(O)cc1O	none
O=C(O)c1ccc(-n2cccc2/C=C2\SC(=O)N(Cc3ccc(Br)cc3)C2=O)cc1	none
COc1cccc(N2C(=O)NC(=NC3CCCCC3)C23CCCN(CC2CCCCC2)C3)c1 (stereo unspecified)	none
Cc1nc(CSc2ncnc3ccc(-c4ccc5c(c4)OCO5)cc23)cs1	none
COc1ccc(-c2ccc(CNc3ccc(N4CCN(C(=O)OC(C)(C)C)CC4)cc3)o2)cc1	none
Cc1ccccc1CNC[C@H]1Cn2c(-c3ccccc3)cnc2CO1	none
CN(C)C1C(=O)C(C(N)=O)=C(O)C2(O)C(=O)C3=C(O)c4c(O)ccc(Cl)c4C(C)(O)C3CC12 (stereo unspecified)	none
COC(=O)[C@@]1(O)C=CC[C@@H]2[C@@]3(C)C[C@@H](c4ccoc4)OC(=O)[C@H]3CC[C@]21C	nsP2pro primary 2.72µM | nsP2 cell sec inactive | NSP2 full ctr inactive | Furin counterscr inactive | NS23 peptide cs inactive | Papain cs inactive | nsP2pro confirm inconclusive | HCV NS3 4A cs inactive
O=C1c2ccccc2C(=O)c2oc(-c3cccnc3)nc21	nsP2pro primary 3.1µM | nsP2 cell sec inconclusive | NSP2 full ctr inactive | Furin counterscr inactive | NS23 peptide cs inconclusive | Papain cs inactive | nsP2pro confirm inconclusive | HCV NS3 4A cs inactive
CCC[C@@H](C(=O)O)N1C(=O)[C@H]2C[C@@H]3CCCC[C@@H]3N2C(=O)[C@@H]1C	none
O=C(NC1CCCCC1)N1Cc2[nH]cnc2C[C@H]1c1nc(-c2ccc(Cl)cc2)no1	nsP2pro primary 4.5µM | nsP2 cell sec inactive | NSP2 full ctr 33µM | Furin counterscr inactive | NS23 peptide cs inconclusive | Papain cs inactive | nsP2pro confirm 10µM | HCV NS3 4A cs inactive
Cc1nn(-c2ccccc2)c2c1C(C(C)C)N(C1CN([S+](C)(=O)[O-])C1)C2=O (stereo unspecified)	none
CC(C(=O)O)c1ccc(C(=O)c2cccs2)cc1 (stereo unspecified)	none
CN1CCN(c2ccc(NC(=O)c3cccs3)cn2)CC1	none
CC(CCc1ccc(O)cc1)NCCc1ccc(O)c(O)c1 (stereo unspecified)	none
NC(=O)[C@@H]1CC[C@@H]2CN1C(=O)N2OS(=O)(=O)O	none
